Among the data in PubChem BioAssay (Tox21) are Potency and outcome values, retold here.

“And” between values parts separate entries of the source, which are not always exact repeats. Equal values may be shown once. Inconclusive results are not listed. Some structures have more than one record in an assay (separate samples or runs), and their calls can disagree. The source made the active and inactive calls. Unless noted, calls come from the whole dose curve; as a rule, active = well fitted curve in the direction sought with a large enough effect in the repeat runs; inconclusive = weak or mixed curves; inactive = no such curve, though single readings can be large; an effect the other way counts as inactive or inconclusive.

Assay [1] is described as follows: qHTS assay for small molecule agonists of the p53 signaling pathway (AID 651631; calls by dose curve; note: nearly all actives have a fitted effect of over 15% in size). In outline: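 Readout was fluorescence from the LiveBLAzer FRET substrate, applied for 2 h at room temperature after 16 h compound exposure at 37 °C. Cells were the p53RE-bla HCT-116 line, with beta-lactamase driven by p53 response elements.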
(In qHTS, concentration-response curves come from the screen itself.)

The nature of assay [2]: qHTS assay for small molecules that induce genotoxicity in human embryonic kidney cells expressing luciferase-tagged ATAD5 (AID 651632). Note: nearly all actives have a fitted effect of over 15% in size. The method in brief: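 HEK293T cells carrying a luciferase reporter tagged to ATAD5 were exposed to compound or DMSO vehicle for 16 hr at 37C, 5% CO2. Amplite was added, and after 30 min at room temperature luciferase activity was read as a marker of ATAD5 induction.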

A short description of assay [3]: qHTS assay for small molecule agonists of the p53 signaling pathway - cell viability (AID 651633; calls by dose curve; note: nearly all actives have a fitted effect of over 30% in size; note: potency is the fitted concentration of half-maximal effect). In outline:
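p53RE-bla cells, seeded at 4,000 per well and rested 5 h at 37 C/5% CO2, received compounds in DMSO for 16 h at 37 C. CellTiter-Glo was then added, and luminescence was read after 30 min at room temperature to gauge cytotoxicity.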

The nature of assay [4]: qHTS assay for small molecules that induce genotoxicity in human embryonic kidney cells expressing luciferase-tagged ATAD5 - cell viability (AID 651634; calls by dose curve; note: nearly all actives have a fitted effect of over 25% in size). In outline: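 HEK293T cells expressing luciferase-tagged ATAD5 were exposed to compound or DMSO for 15.5 hr at 37C, 5% CO2. Viability was then read as live-cell protease activity by CellTiter-Fluor fluorescence after 30 min at 37C.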

The nature of assay [5]: qHTS assay for small molecule disruptors of the mitochondrial membrane potential - cell viability (AID 720634; calls by dose curve; note: nearly all actives have a fitted effect of over 20% in size; note: potency is the fitted concentration of half-maximal effect). The method in brief:
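HepG2 cells seeded overnight at 37 C, then exposed to compound or DMSO for 1 hr at 37 C, 5% CO2. m-MPI dye added, then CellTiter-Glo for 30 min at room temperature; viability read as ATP luminescence.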

Assay [6] in a line: qHTS assay for small molecule disruptors of the mitochondrial membrane potential (AID 720635). Note: potency is the fitted concentration of half-maximal effect. The method in brief:
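HepG2 cells (2,000/well) attached overnight at 37C, then took compound for 1 hr at 37C, 5% CO2. Mito-MPS dye was added for 30 min; fluorescence was read at 490/535 nm (monomers) and 540/590 nm (aggregates).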

Assay [7] is described as follows: qHTS assay to test for compound auto fluorescence at 590 nm (red) in HepG2 cells (AID 720674). The method in brief:
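Rose Bengal sodium served as the red fluorophore standard. HepG2 monolayers (overnight attachment, MEM with 10% FBS) were exposed to test compounds for 1 hr at 37 C and read at Ex 540/Em 590 nm.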

Assay [8] in a line: qHTS assay to test for compound auto fluorescence at 535 nm (green) in HepG2 cells (AID 720675).
Assay [9] is described as follows: qHTS assay to test for compound auto fluorescence at 460 nm (blue) in HEK293 cells (AID 720678). The method in brief:
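Blue-channel (Ex/Em 405/460 nm) intensity measured in HEK293 cultures after overnight compound exposure at 37C; signal expressed relative to triamterene. Cells plated 2,000 per well in 10% dialyzed FBS medium and allowed 4-5 hr to attach.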

Assay [10] can be described thus: qHTS assay to test for compound auto fluorescence at 590 nm (red) in HEK293 cells (AID 720679). The method in brief:
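Red-channel autofluorescence (Ex/Em 540/590 nm; Rose Bengal sodium reference) was measured after overnight 37C, 5% CO2 exposure of attached HEK293 cells, 2,000 per well in medium with 10% dialyzed FBS.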

Assay [11] is described as follows: qHTS assay to test for compound auto fluorescence at 535 nm (green) in HEK293 cells (AID 720680).
Assay [12] in a line: qHTS assay to test for compound auto fluorescence at 460 nm (blue) in HEK293 cell free culture (AID 720681). The method in brief: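 Test compounds were pinned into cell-free culture medium (DMEM with 10% FBS) and fluorescence was read directly at Ex/Em 405/460 nm. Signals were expressed as fluorescence equivalents of triamterene, with DMSO vehicle as control.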
Assay [13] in a line: qHTS assay to test for compound auto fluorescence at 535 nm (green) in HEK293 cell free culture (AID 720682). In outline:
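Compounds were pin-transferred into cell-free DMEM with 10% FBS, and green fluorescence was read at excitation 485 nm and emission 535 nm. Intensities were expressed as fluorescein-equivalent values.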

A short description of assay [14]: qHTS assay to test for compound auto fluorescence at 590 nm (red) in HEK293 cell free culture (AID 720683). In outline: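 Tox21 10K library compounds were pinned into cell-free DMEM with 10% FBS and fluorescence was read at excitation 540 nm. Activity is expressed as Rose Bengal sodium equivalency.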
Assay [15] in a line: qHTS assay to test for compound auto fluorescence at 590 nm (red) in HepG2 cell free culture (AID 720684). In outline: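 Measured in medium alone (MEM containing 10% FBS) following pintool addition of compound; emission at 590 nm with 540 nm excitation, referenced to Rose Bengal sodium.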
Assay [16] is described as follows: qHTS assay to test for compound auto fluorescence at 460 nm (blue) in HepG2 cell free culture (AID 720685). The method in brief: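 Compound (23 nL) or DMSO pinned into cell-free MEM with 10% FBS; blue fluorescence read at 405/460 nm excitation/emission, expressed as auto-fluorescence equivalency to triamterene.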
Assay [17] can be described thus: qHTS assay to test for compound auto fluorescence at 535 nm (green) in HepG2 cell free culture (AID 720686).
A short description of assay [18]: qHTS assay to test for compound auto fluorescence at 460 nm (blue) in HepG2 cells (AID 720687). In outline: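 Cells (2,000/well in MEM with 10% FBS) attached overnight at 37 C, then were exposed to compound or DMSO for 1 hr at 37 C, 5% CO2. Fluorescence read at Ex/Em 405/460 nm, expressed as triamterene-equivalent signal.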
For assay [19], the target named is Glucocorticoid receptor (Homo sapiens) (UniProt P04150). Kind of assay: qHTS assay to identify small molecule agonists of the glucocorticoid receptor (GR) signaling pathway (AID 720691; active = well fitted activation curve with a large enough effect in the signal ratio in the repeat runs, not every such curve was filed as active; the % refers to the signal ratio). In outline:
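GR-bla HeLa cells (beta-lactamase reporter under glucocorticoid response element) were plated 4 h at 37 C/5% CO2, given compounds in DMSO, and incubated 18 h at 37 C. LiveBLAzer B/G FRET substrate was added for 2 h at room temperature, then fluorescence intensity read.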

Assay [20] shares this target. The experiment in a line: qHTS assay to identify small molecule antagonists of the glucocorticoid receptor (GR) signaling pathway (AID 720692; active = well fitted inhibition curve with a large enough effect in the signal ratio in the repeat runs, not every such curve was filed as active; the % refers to the signal ratio). The method in brief:
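GR-bla HeLa cells (beta-lactamase reporter under glucocorticoid response element) were pre-plated 4 h at 37 C, treated with compounds plus 5 nM dexamethasone (final) for 18 h, then read by LiveBLAzer B/G FRET fluorescence after 2 h.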

Sequence of Glucocorticoid receptor (Homo sapiens) (P04150 whole entry, looked up): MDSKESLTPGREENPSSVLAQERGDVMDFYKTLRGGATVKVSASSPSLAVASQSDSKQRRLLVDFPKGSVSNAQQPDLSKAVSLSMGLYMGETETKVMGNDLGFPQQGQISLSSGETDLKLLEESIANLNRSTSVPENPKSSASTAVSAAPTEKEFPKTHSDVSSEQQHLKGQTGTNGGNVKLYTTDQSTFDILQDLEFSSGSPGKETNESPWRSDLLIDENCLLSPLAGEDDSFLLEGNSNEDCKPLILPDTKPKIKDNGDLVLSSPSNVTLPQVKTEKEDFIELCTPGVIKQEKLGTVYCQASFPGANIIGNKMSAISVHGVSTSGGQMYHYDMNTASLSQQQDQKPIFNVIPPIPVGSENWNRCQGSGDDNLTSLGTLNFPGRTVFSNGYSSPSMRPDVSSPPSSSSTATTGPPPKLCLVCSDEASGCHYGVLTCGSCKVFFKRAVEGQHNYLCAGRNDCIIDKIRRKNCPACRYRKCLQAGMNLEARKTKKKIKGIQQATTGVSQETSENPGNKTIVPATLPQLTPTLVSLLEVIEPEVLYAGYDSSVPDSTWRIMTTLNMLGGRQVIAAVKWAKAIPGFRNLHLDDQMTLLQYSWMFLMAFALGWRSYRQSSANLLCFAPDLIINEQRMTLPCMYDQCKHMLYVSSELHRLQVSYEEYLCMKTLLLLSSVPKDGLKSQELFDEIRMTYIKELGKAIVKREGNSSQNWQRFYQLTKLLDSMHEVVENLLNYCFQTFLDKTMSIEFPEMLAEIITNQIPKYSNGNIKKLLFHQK

For the compound `COC1=CC(=O)O[C@@H](CCc2ccccc2)C1`, the Potency entry in assay [1], in [2], in [3], in assay [4], in assay [5] and in assay [6] was “inactive” throughout. Further, the Potency result in assay [20] was “inactive”. In addition, the compound was called inactive in assay [7], in assay [8], in [9], in [10], in assay [11] and in assay [12]. For the same compound, the outcome in [13], in assay [14], in assay [15], in [16], in assay [17] and in assay [18] was inactive. The result in assay [19] was inactive.

In the case of `c1ccc(C2CC2)c(OCC2=NCCN2)c1`, the Potency entry in [1], in [2], in assay [3], in assay [4], in assay [5] and in [6] was “inactive” each time. Also, the Potency entry in [20] was “inactive”. The call in [7], in [8], in assay [9], in assay [10], in assay [11] and in assay [12] was inactive. In addition, the compound was called inactive in assay [13], in [14], in assay [15], in assay [16], in assay [17] and in assay [18].

On to `COc1cc(CC(C)N)cc2c1OCO2` (centres undefined), for which the Potency entry in assay [1], in [2], in assay [3], in assay [4], in [5] and in assay [6] was “inactive” each time. In addition, in assay [20], the Potency entry was “inactive”. For the same compound, the result in assay [7], in assay [8], in assay [10], in assay [11], in assay [12] and in [13] was inactive. In addition, the compound was classed as inactive in assay [14], in assay [15], in [16], in assay [17], in assay [18] and in [19].

As to `C[N+](C)(C)CCCl`, the Potency result in assay [1], in assay [2], in assay [3], in [4] and in assay [5] was “inactive” each time. For the same compound, the compound was called inactive in assay [7], in assay [8], in assay [9], in assay [10], in [11] and in [12]. Further, the outcome in assay [13], in assay [14], in assay [15], in [16], in assay [17] and in assay [18] was inactive.

With `CNC(C)Cc1ccccc1OC` (centres undefined), the Potency entry in assay [1], in [2], in [3], in assay [4], in assay [5] and in assay [6] was “inactive” each time. For the same compound, the Potency entry in assay [20] was “inactive”. Further, the result in [7], in assay [8], in assay [10], in assay [11], in [12] and in assay [13] was inactive. The call in [14], in assay [15], in assay [16], in assay [17] and in assay [18] was inactive.

With `c1ccoc1`, the Potency result in assay [1], in assay [2], in assay [3], in assay [4], in assay [5] and in assay [6] was “inactive” in each case. Also, the Potency result in assay [20] was “inactive”. In addition, the outcome in [7], in assay [8], in assay [9], in [10], in assay [11] and in assay [12] was inactive. Moreover, the compound was called inactive in assay [13], in assay [14], in assay [15], in [16], in [17] and in [18]. In [19], the call was inactive.

In the case of `CCOC(=O)C(Cl)C(C)=O` (centres undefined), the Potency entry in assay [1], in [2], in [3], in assay [4] and in assay [5] was “inactive” in each case. The compound was called inactive in [7], in assay [8], in [9], in assay [10], in assay [11] and in assay [12]. The outcome in assay [13], in [14], in assay [15], in assay [16], in [17] and in [18] was inactive.

Take `CCOP(=S)(OCC)Oc1nc(Cl)c(Cl)cc1Cl`: the Potency result in assay [1], in assay [2], in [4] and in assay [20] was “inactive” each time. Besides, the Potency in assay [3] was 54.6 µM (active) and inactive; in [5], 6.87 µM (active); in assay [6] it was 13.7 µM (active) and 30.6 µM (active). The call in [7], in assay [8], in assay [9], in [10], in [11] and in [12] was inactive. In addition, the compound was classed as inactive in [13], in [14], in assay [15], in assay [16], in [17] and in assay [18].
